Assay outcomes as filed in PubChem BioAssay.
KB-V1 MDR tox: qHTS assay for MDR1-selective chemotherapeutics: Primary screen using the drug-selected MDR subline cells KB-V1. AID 1347076, 2019. Potency, µM (highest dose often 46.1 µM), actives largely listed as cytotoxic. hit rate 3.4% among 400,000. KB-V1 MDR cells viability, CellTiter-Glo, 72 h; note: nearly all actives have a fitted effect of over 60% in size
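KB-V1 MDR subline cells in DMEM (phenol-red free, 10% FBS) exposed to compounds in qHTS concentration series for 72 h at 37 degrees C. Viability read by CellTiter-Glo luminescence; concentration-effect curves fitted after normalization and correction.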
HT1080 IDH1KD tx: qHTS for induction of synthetic lethality in tumor cells producing 2HG: qHTS for the HT-1080-IDH1KD cell line. hit rate 2% among 360,000. HT-1080 IDH1 knockdown viability, ATP luminescence, 48 h. AID 686971, 2013. Potency, µM (doses to about 46.1 µM), for the others: top-dose activity, negative = toxicity, most hits filed as cytotoxic;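 note: 0% = DMSO wells and -100% = cell-free medium wells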
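HT-1080-IDH1KD cells (IDH1 knocked down), 750/well in RPMI with 5% FBS, treated with compound 48 h at 37 degrees C. Viability by CellTiter-Glo luminescence, normalised to DMSO and no-cell wells; concentration-response curves classed.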
DT40 TDP1 no CPT: qHTS for Inhibitors of human tyrosyl-DNA phosphodiesterase 1 (TDP1): qHTS in cells in absence of CPT | hit rate 15% among 420,000 | Potency, µM (titrated, usually from 46.2 µM), without a hit: at the highest dose activity change, negative = growth inhibition, most hits filed as inhibitors | DT40 Tdp1-/- hTDP1 cells, no CPT, ATP luminescence, 48 h; note: nearly all actives have a fitted effect of over 55% in size
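Camptothecin absent (DMSO only). Human TDP1-complemented DT40 knockout cells, 400 cells/well, 37 °C for minimum 48 hr; ATP measured via CellTiter-Glo, 30 min dark incubation, luminescence.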
HT1080NT lethal: qHTS for induction of synthetic lethality in tumor cells producing 2HG: qHTS for the HT-1080-NT fibrosarcoma cell line | HT-1080-NT fibrosarcoma viability, CellTiter-Glo ATP luminescence, 48 h | Potency, µM (doses to about 46.1 µM), inactives show at the highest dose activity, negative = less viability, usual class: cytotoxic | hit rate 1.6% among 360,000;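 note: NT is the 2HG producing partner of a matched IDH1 knockdown line; 0% = DMSO-treated cells and -100% = media-only wells without cells; nearly all actives have a fitted effect of over 55% in size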
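A 48-hour cytotoxicity screen used HT-1080-NT cells plated 2 hours before compound delivery. ATP-based CellTiter-Glo luminescence measured viability, normalized to DMSO and no-cell controls.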
DT40 TDP1 CPT: qHTS for Inhibitors of human tyrosyl-DNA phosphodiesterase 1 (TDP1): qHTS in cells in presence of CPT | Potency, µM (top dose mostly 46.2 µM), for inactives: at the top dose activity change, negative = growth inhibition, hits mostly inhibitors | chicken DT40 Tdp1-/-;hTDP1 cells + 20 nM CPT, ATP luminescence, 48 h | hit rate 12% among 420,000; note: nearly all actives have a fitted effect of over 55% in size
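Chicken DT40 Tdp1-/- cells stably complemented with human TDP1 were seeded at 400 cells/well in medium containing 20 nM camptothecin, exposed to pin-transferred compounds, and grown at 37 °C for at least 48 hr. Viability was read as ATP luminescence.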
KB-3-1 cytotox: qHTS assay for MDR1-selective chemotherapeutics: Primary screen using the parental adenocarcinoma cell KB-3-1 | KB-3-1 viability, CellTiter-Glo ATP luminescence, 72 h | hit rate 1.4% among 400,000 | AID 1347075, 2019 | Potency, µM (series often up to 46.1 µM), actives largely listed as cytotoxic; note: nearly all actives have a fitted effect of over 60% in size
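Cytotoxicity in the drug-sensitive parental line KB-3-1 was scored as loss of CellTiter-Glo luminescence following 72 h incubation with compound. Values come from curve fitting of normalized concentration-response data.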
An asterisk follows results filed as active; i = inactive; ? = inconclusive; . = not tested or not shown; ! = not confirmed by another sample; [ ] = dose if it differs, or a comment. This is a sample that favours compounds with a hit; in the whole collection about 19% have one here. Calls come from the whole dose curve; as a rule, active = well fitted curve in the direction sought with a large enough effect; inconclusive = small, poorly fitted or top-dose-only effect, or another doubt; inactive = no such curve, though single readings can be large; an effect the other way counts as inactive or inconclusive. Unless noted, % is set by controls: 0 for no effect and ±100 for the full control effect; potency is the fitted concentration of half-maximal effect.

SMILES | KB-V1 MDR tox | HT1080 IDH1KD tx | DT40 TDP1 no CPT | HT1080NT lethal | DT40 TDP1 CPT | KB-3-1 cytotox
O=C(O)c1ccccc1C(=O)N1CC=C(c2ccccc2)CC1 | i | -5% | 26µM* | 4% | ? | i
O=C(c1noc2c1CCCC2)N1CCCC(N2CCN(c3ccccc3F)CC2)C1 (stereo unspecified) | i | 12% | ? | 0% | 29µM* | i
Cc1cc2c(cc1C)N[C@]1(C[C@H]3CCCC(=O)N4CC[C@@H](C1)[C@@H]34)C(=NC(C)(C)CC(C)(C)C)N2 | 21µM*! | -11% | 11µM* | -15% | 18µM* | ?
Nc1nnnn1/N=C/C(Br)=C/c1ccccc1 | ? | 9.2µM* | 0.58µM* | -30% | 0.46µM* | ?
CN(Cc1ccco1)c1ncnc2ccc(-c3ccccc3Cl)cc12 | i | . | ? | . | 21µM* | ?
O=C(CN1CCN(c2ccccn2)CC1)Nc1ccc(OC(F)(F)F)cc1 | i | -5% | 23µM* | -26% | -5% | i
COc1cc(NC(=O)c2cc3c(CO)cnc(C)c3oc2=Nc2cccc(C(N)=O)c2)cc(OC)c1 | i | 0% | ? | -2% | -27% | i
COc1ccc(N(CC(=O)NCCSCc2ccccc2Cl)S(C)(=O)=O)cc1Cl | i | -1% | ? | -3% | 12µM* | i
COc1ncc(-c2ccc(N3C(c4ccc([N+](=O)[O-])cc4)=Cc4ccccc4C3CC(C)=O)cc2)cn1 (stereo unspecified) | i | 12% | ? | 5% | ? | i
O=C(CNc1cccc(F)c1)N1CCc2ccccc2C1 | i | 17% | 9% | 5% | -10% | i
COc1ccccc1Nc1cc(C)nc2nc(-c3ccccc3)nn12 | i | . | ? | . | 16µM* | i
CCC1COCCS(=O)(=O)N1Cc1ccc(C)cc1 (stereo unspecified) | i | 16% | -5% | 22% | ? | i
COc1cccc(NC(=O)N2CCN(c3ccc(C(F)(F)F)cn3)CC2)c1 | i | 2% | -22% | 2% | -9% | i
CCOc1ccc(NC(=O)CSc2oc(-c3ccco3)nc2S(=O)(=O)c2ccc(Cl)cc2)cc1 | i | . | ? | . | 21µM* | i
O=C(Nc1cccc(Cl)c1)Nc1nnc(CC2=CCCCC2)s1 | i | -1% | 18µM* | -1% | 4.6µM* | 23µM*
CCCCNc1c(CC(C)C)nc2nc(C)cc(C)n12 | ? | 5% | 23µM* | 9% | 16µM* | i
Cc1cccc(-c2noc(CCC(=O)Nc3ccccc3)n2)c1 | i | -10% | ? | -23% | ? | i
O=C(Nc1ccccc1)Nc1ncc(C(F)(F)F)cc1Cl | i | 0% | ? | -1% | -10% | i
Cc1ccc(Cl)cc1N1CCN(C(=O)CCNS(=O)(=O)c2ccc3c(c2)CCN3C(=O)C2CC2)CC1 | ? | . | 23µM* | . | 8.2µM* | ?
Cc1ccc(N(C)S(=O)(=O)c2ccc3[nH]c4c(c3c2)CCCC4)cc1 | 18µM* | . | ? | . | ? | i
CC(=O)Nc1cccc(-c2ccnc3c2CC(C(=O)NCC2CCOCC2)O3)c1 (stereo unspecified) | i | ? | 2.3µM* | ? | 2.6µM* | ?
CC(C)COc1ccc(C(=O)N(Cc2ccc(N(C)C)cc2)Cc2ccco2)cc1 | . | . | 15µM* | . | 18µM* | .
Cc1cccc(N2CCN(C(=O)NC3CCCCC3)CC2C)c1 (stereo unspecified) | i | 15% | -8% | 0% | -28% | i
O=C(NCc1ccccc1)C(c1ccccc1F)n1c(=O)c(-c2cc3ccccc3[nH]2)nc2ccccc21 (stereo unspecified) | i | ? | ? | ? | ? | i
C=CCOc1ccc(/C=N/NC(=O)C(=O)Nc2ccccn2)cc1OC | i | 6% | ? | 0% | -9% | i
SMILES | KB-V1 MDR tox | HT1080 IDH1KD tx | DT40 TDP1 no CPT | HT1080NT lethal | DT40 TDP1 CPT | KB-3-1 cytotox
CCc1ccc(/C=C2\Oc3cc(OC(=O)N4CCOCC4)ccc3C2=O)cc1 | 21µM* | 29% | 15µM* | 14% | ? | ?
CCOC(=O)[C@H]1[C@H]2COc3ccc(OC)cc3[C@@H]2N2C(=O)CN(Cc3ccco3)C(=O)[C@@]12C | i | 26% | -26% | 27% | ? | i
Cc1ccc(Cn2c(-c3ccccc3)nc3ccccc32)cc1 | i | . | ? | . | ? | i
O=S(=O)(c1ccc(S(=O)(=O)N2CCN(C/C=C/c3ccccc3)CC2)cc1)N1CCCC1 | i | ? | 12µM* | ? | ? | i
C=COCCNC(=O)Nc1ccc(Cl)c(Cl)c1 | ? | 22% | -1% | -1% | 4% | i
COc1ccc(N(C)C(=O)c2cc3c(s2)-c2ccccc2OC3)c(OC)c1 | i | -26% | 9.2µM* | -13% | 15µM* | i
CCOC(=O)c1ccc(NC(=O)CCc2c(C)nc3c(c(C)nn3-c3ccccc3)c2C)cc1 | i | . | 10µM* | . | 16µM* | i
CC1(C)Cc2c(c(N3CCCCC3)[nH]c(=S)c2C#N)CS1 | 12µM* | 14% | -27% | 5% | -1% | i
CCOC(=O)N1CCN(CC(=O)Nc2sccc2C#N)CC1 | i | 4% | 15µM* | -6% | 21µM* | ?
CC1Cc2ccccc2N1C1=CC(=O)CCC1 (stereo unspecified) | ? | -2% | 5.8µM* | -12% | 7.3µM* | i
C[C@@]12C(=O)Nc3ccc(Br)cc3C(=O)N1[C@H]1c3cc(Br)ccc3OC[C@@H]1[C@@H]2c1ccccc1 | i | -18% | 15µM* | ? | 18µM* | i
Cc1ccc(CCNC(=O)c2cn(C)c3ccc(S(=O)(=O)N(C)C4CCCCC4)cc3c2=O)cc1 | i | . | -4% | . | 4% | i
CN1CCN(C(=O)c2cnn(-c3ccccc3)c2C2CCN(C(=O)OC(C)(C)C)CC2)CC1 | i | . | -10% | . | -3% | i
CCCCCCCCCCC/C=C\C(C)(C)/C=C\CCCC(=O)O | . | . | -25%[4.12 µM] | . | -1%[4.12 µM] | .
